Shown are actives, neighbours in structure and some others; about 6.3% of the full set was active somewhere.
tim23-1 inh – tim23-1 yeast growth inhibition. S. cerevisiae tim23-1 growth, BacTiter-Glo luminescence, 24 h. inhibition, % at 20 µM. 330,000 compounds, 1.3% hits;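 active means growth inhibition of the mutant yeast at or above 50%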;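 further: temperature-sensitive mutant grown at 25 °C; plate controls were DMSO-treated mutant yeast for no effect and medium wells lacking yeast for full effect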
MPTP block – blocks calcium-induced mitochondrial swelling. AID 602449. 360,000 compounds, 1.4% hits. isolated mouse mitochondria, Ca2+ swelling absorbance, 30 min. inhibition, % at 10 µM;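 active means inhibition of 50% or more, scaled per plate between neutral and stimulator controls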;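 further: 0% = DMSO wells given calcium and 100% = 1 mM EGTA wells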
TIM10 inh – growth inhibitors of TIM10 yeast strain; S. cerevisiae TIM10 strain growth, BacTiter-Glo luminescence, 24 h; inhibition, % at 10 µM; 330,000 compounds, 1.4% hits; AID 463195;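 active means inhibition of 40% or more at the single tested concentration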;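 further: wild-type TIM10 isogenic control strain grown at permissive 25 °C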
Mdm2 MdmX PPI – human Mdm2/MdmX binding inhibition; O15151+Q00987; SaOS-2 split-luciferase Mdm2/MdmX complementation, luminescence; inhibition, % at 8 µM; 330,000 compounds, 3% hits;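 active means inhibition of at least 50% at 8 µM in the primary screen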
Target sequence (O15151 whole entry, looked up): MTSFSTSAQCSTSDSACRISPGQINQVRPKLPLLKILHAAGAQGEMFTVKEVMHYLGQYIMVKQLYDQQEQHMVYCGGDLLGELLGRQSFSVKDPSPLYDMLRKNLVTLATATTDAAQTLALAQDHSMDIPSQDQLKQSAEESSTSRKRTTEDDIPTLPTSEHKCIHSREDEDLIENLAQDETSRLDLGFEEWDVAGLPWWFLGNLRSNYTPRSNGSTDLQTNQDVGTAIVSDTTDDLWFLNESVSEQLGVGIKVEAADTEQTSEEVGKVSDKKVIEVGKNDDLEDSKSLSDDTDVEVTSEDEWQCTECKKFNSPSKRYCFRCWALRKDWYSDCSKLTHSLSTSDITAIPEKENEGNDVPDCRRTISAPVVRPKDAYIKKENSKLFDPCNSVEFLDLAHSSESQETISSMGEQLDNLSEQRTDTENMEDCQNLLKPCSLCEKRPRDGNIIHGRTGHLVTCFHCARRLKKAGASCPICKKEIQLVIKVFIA
Target sequence (Q00987 whole entry, looked up): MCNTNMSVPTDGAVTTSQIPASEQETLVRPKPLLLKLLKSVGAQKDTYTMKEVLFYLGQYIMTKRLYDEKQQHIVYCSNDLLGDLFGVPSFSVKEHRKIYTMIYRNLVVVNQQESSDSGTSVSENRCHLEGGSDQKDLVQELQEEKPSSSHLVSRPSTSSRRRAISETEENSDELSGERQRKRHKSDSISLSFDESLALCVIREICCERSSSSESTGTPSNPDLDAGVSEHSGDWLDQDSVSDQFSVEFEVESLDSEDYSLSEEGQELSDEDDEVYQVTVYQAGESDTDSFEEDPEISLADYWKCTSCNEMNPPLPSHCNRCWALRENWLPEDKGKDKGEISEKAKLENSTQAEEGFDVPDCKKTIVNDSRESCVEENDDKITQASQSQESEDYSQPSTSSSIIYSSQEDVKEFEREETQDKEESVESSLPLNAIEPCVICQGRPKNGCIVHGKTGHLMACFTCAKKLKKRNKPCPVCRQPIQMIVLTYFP
tim10-1 inh – growth inhibitors of tim10-1 mutant yeast; S. cerevisiae tim10-1 ts strain growth, BacTiter-Glo, 24 h; inhibition, % at 20 µM; 330,000 compounds, 2.2% hits; AID 463190;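 active means inhibition of at least 40%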;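 further: mutant grown at 25 °C; 0% = DMSO wells with yeast and 100% = wells holding no yeast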
tim10 confirm – confirmation of TIM10 yeast growth inhibitors | shares compounds with TIM10 inh | S. cerevisiae tim10 strain growth, BacTiter-Glo luminescence, 24 h | inhibition, % at 10 µM | 4,600 compounds, 63% hits | AID 463215;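 active means inhibition of yeast growth at or above a set limit in either of two replicates at 10 µM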;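 further: this counterscreen used the strain with wild-type TIM10; 0% = yeast with DMSO and 100% = medium wells lacking yeast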
tim23-1 confirm – tim23-1 yeast growth inhibition, confirmed; shares compounds with tim23-1 inh; S. cerevisiae tim23-1 growth, BacTiter-Glo luminescence, 24 h; inhibition, % at 20 µM; 4,400 compounds, 83% hits; AID 463218;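 active means inhibition above about 39% in either of two replicate wells at 20 µM, limit read from the data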;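 further: temperature-sensitive tim23-1 mutant grown at 25 °C; 0% = DMSO wells with yeast and 100% = medium wells without yeast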
Mdm2 MdmX conf – human Mdm2/MdmX binding inhibition, confirmed | shares compounds with Mdm2 MdmX PPI | luminescent assay | 10,000 compounds, 55% hits | inhibition, % at 8 µM | AID 489028; in the data active means inhibition above about 40%
FLuc counter – counter-screen for Mdm2/MdmX inhibitors: full-length luciferase; 6,200 compounds, 77% hits; AID 504607; SaOS-2 full-length luciferase counterscreen, luminescence; inhibition, % at 8 µM; shares compounds with Mdm2 MdmX PPI;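 active means mean inhibition at 8 µM reaching about 37%, which flags the compound as non-specific, limit read from the data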;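 further: p53-null SaOS-2 cells with luciferase driven by a doxycycline-inducible promoter; compound on cells about two nights before reading with doxycycline added after day one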
* = called active by the depositor; . = not tested or not shown.

SMILES | tim23-1 inh | MPTP block | TIM10 inh | Mdm2 MdmX PPI | tim10-1 inh | tim10 confirm | Mdm2 MdmX conf | FLuc counter | others
CC(=O)Nc1cc(-c2cccc(C(=O)N(C)C)c2)cn2c(-c3ccc(C(C)=O)cc3)cnc12 | . | -2 | . | . | . | . | . | .
O=c1c2cc(N3CCOCC3)ccc2[nH]c(=S)n1CCCN1CCN(c2ccccc2F)CC1 | 16 | . | 47* | 58* | 26 | 24* | 32 | .
CCN(CC)c1ccc2cc(/C(N)=N/NC(=O)c3cccs3)c(=O)oc2c1 | 37 | . | 47* | 85* | -27 | 37* | 71* | 84*
OC(CNCc1ccco1)Cn1c2ccc(Br)cc2c2cc(Br)ccc21 (centres undefined) | 21 | 10 | 46* | 75* | 8 | 65* | 31 | 70*
O=C(NCCc1cnn(-c2ccccc2)c1)c1cc(COc2c(F)cccc2F)on1 | 52* | 1 | 68* | -70 | 29 | 53* | . | . | tim23-1 confirm=68*
N#C/C(=C\c1cccs1)Sc1nc2ccccc2s1 | 45 | 0 | 24 | 12 | 37 | . | . | .
Cc1ccc([C@H]2N[C@]3(CCCN(Cc4ccc(Cl)cc4)C3=O)[C@H]3C(=O)N(C)C(=O)[C@@H]23)cc1 | . | -3 | . | . | . | . | . | .
O=C(c1ccc([N+](=O)[O-])o1)N1CCN(c2nc3c(Cl)cccc3s2)CC1 | 6 | -2 | 56* | 56* | 24 | 85* | 43* | 65*
O=C(C#Cc1ccccc1)c1ccco1 | 61* | -1 | 56* | 98* | 22 | 69* | 68* | 51* | tim23-1 confirm=62*
CC(=O)N1CCc2cc(NC(=O)C3(C)CCN3Cc3ccccc3OC(F)F)ccc21 (centres undefined) | . | 1 | . | . | . | . | . | .
Cc1[nH]c2ccccc2c1/C=N/Nc1nc(Nc2ccccc2)nc(N2CCOCC2)n1 | 18 | 1 | 52* | 58* | 24 | 35* | 30 | .
O=C(C#Cc1cccc([N+](=O)[O-])c1)c1ccccc1 | -20 | -3 | 80* | 73* | 29 | 83* | 63* | 52*
COc1cccc(-c2cc(=O)c3cc(NC(=O)c4ccc(N(C)C)cc4)ccc3[nH]2)c1 | -3 | . | 67* | 65* | -11 | -10 | 60* | 71*
Oc1ccc(N=Nc2ccc(Br)cc2)c(O)c1 | 68* | 1 | 48* | 82* | 37 | 64* | 41* | 98* | tim23-1 confirm=2
Nn1c(-c2cccc(O)c2)nnc1-c1cccc(O)c1 | . | 0 | . | . | . | . | . | .
CCN1C(=O)[C@H]2[C@@H](c3ccc(C(F)(F)F)cc3)N[C@]3(CCCN(Cc4ccc(OC)cc4)C3=O)[C@H]2C1=O | . | 10 | . | . | . | . | . | .
CCOC(=O)C1CCCN(C(=O)c2sc(-c3ccccc3)nc2C)CC1 (centres undefined) | . | 0 | . | . | . | . | . | .
Oc1ccc(-c2cc(-c3ccc(O)cc3)nc(-c3ccccc3)n2)cc1 | 61* | 2 | 67* | 83* | 31 | 63* | 29 | . | tim23-1 confirm=61*
CC(C)C(NC(=O)c1c(F)cccc1F)C(=O)N1CCN(S(=O)(=O)c2ccc(F)cc2)CC1 (centres undefined) | -6 | 1 | -2 | -11 | -14 | . | . | .
CCOC(=O)[C@]12CCC=C1N(Cc1ccc(Cl)cc1Cl)C(=O)[C@H](CC(=O)NCCCN1CCCC1=O)C2 | . | 0 | . | . | . | . | . | .
Cc1cc(C(=O)NCc2ccccc2)no1 | 15 | 0 | -6 | -1 | 7 | . | . | .
COCCNC(=O)C1CCCN(C(=O)Cc2ccc(F)cc2)CC1 (centres undefined) | . | 0 | . | . | . | . | . | .
Cc1ccc(OCCNC(=O)c2cccc(S(=O)(=O)NCc3ccccc3)c2)cc1 | 7 | 0 | 59* | 60* | 9 | -4 | 77* | 54*
CCOC(=O)c1sc2nc(CSc3ccccc3)nc(N3CCCN(C)CC3)c2c1C | 4 | 33 | 41* | 74* | 0 | 30 | 43* | 63*
CC(C)NC(=O)Nc1ccc2c(c1)C(=O)N([C@H](C)CO)C[C@H](C)[C@@H](CN(C)C(=O)NC(C)C)O2 | . | 0 | . | . | . | . | . | .
SMILES | tim23-1 inh | MPTP block | TIM10 inh | Mdm2 MdmX PPI | tim10-1 inh | tim10 confirm | Mdm2 MdmX conf | FLuc counter | others
CCN(CC)CCN1C(=O)/C(=C\c2ccc(Cl)c([N+](=O)[O-])c2)SC1=Nc1ccc(OC)cc1 | 66* | 1 | 41* | 100* | 0 | 35* | 98* | 0 | tim23-1 confirm=57*
O=C1Nc2ccc(Br)cc2C12NNc1ccccc1O2 (centres undefined) | -20 | 4 | 45* | 76* | 22 | 69* | 23 | .
CC1(C(=O)NS(=O)(=O)C2CC2)CCN(C(=O)c2cccc(Cl)c2)C1 (centres undefined) | . | 0 | . | . | . | . | . | .
O=C1C(c2ccnc3ccccc23)=C(O)c2ccccc21 | 23 | -1 | 55* | 52* | 13 | 38* | -25 | .
O=[N+]([O-])c1ccc(N2N=C(c3ccccc3)CC2c2ccccc2O)cc1 (centres undefined) | 9 | 43 | 42* | 90* | 13 | 60* | 36 | 104*
CCCS(=O)(=O)NC(=O)C1(C)CCCN(C(=O)c2cc3ccccc3s2)C1 (centres undefined) | . | 0 | . | . | . | . | . | .
COc1ccc(CN2C(=O)C(CC(=O)NCCCN(C)C)CC(C(=O)N(C)C)=C2C)cc1 (centres undefined) | . | 0 | . | . | . | . | . | .
Cc1c(CN2CCC(CO)(CCOc3ccccc3)CC2)[nH]c2c(Cl)cccc12 | -22 | 4 | 44* | 87* | -40 | 16 | 54* | 64*
CC1(NC(=O)CCc2ccccc2)CCN(CCCc2ccccc2)C1=O (centres undefined) | 21 | -3 | 15 | -1 | 20 | . | . | .
N/C(=N\OC(=O)c1ccc(Cl)c([N+](=O)[O-])c1)c1ccccc1 | 81* | 0 | 72* | 65* | 34 | 72* | 29 | . | tim23-1 confirm=78*
CCN(c1ccccc1)S(=O)(=O)c1ccc(Cl)c(NC(=O)CN(C)Cc2cccc(F)c2)c1 | . | -1 | . | . | . | . | . | .
CCN(CC)S(=O)(=O)c1ccc(N/N=C(\C)c2ccc(OC)cc2O)nc1 | 45 | 4 | 42* | 57* | 30 | 40* | 32 | .
OCCCNc1ncnc2[nH]ncc12 | . | -1 | . | . | . | . | . | .
Cc1nc2ccc(C(=O)N(C)Cc3ccccc3)cn2c1N(C)C(=O)CCc1ccccc1 | . | 7 | . | . | . | . | . | .
COc1cc(CNCCN2CCOCC2)ccc1OCc1cccc(Cl)c1 | 0 | 5 | -11 | 3 | 4 | . | . | .
CC(=O)c1ccc(N2CCN(C(=O)/C=C/c3ccc4ccccc4n3)CC2)cc1 | 50* | -1 | 64* | 69* | 24 | 76* | 52* | 66* | tim23-1 confirm=40*

Screening results as filed in PubChem BioAssay.
